Experimental data reported in PubChem BioAssay.
Values without a mark were called inactive. For some assays here: Measured potencies and affinities stand elsewhere. Active and inactive are the calls of the source. Unless noted, no rule for the calls is given here.

How the values were obtained:
[1] = antimalarial activity against Dd2 strain (AID 2302;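 active = growth inhibition above 50% at the single 2 µM test dose, taken to imply half-maximal potency below 2 µM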;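 also: 0% = DMSO untreated growth and 100% = chloroquine plus artemisinin killed control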); conditions: P. falciparum Dd2 in RBCs, LDH growth readout, 72 h; at 2 µM; active compounds read high
[2] = HepG2 cytotoxicity, primary screen, cytotoxicity control for P. falciparum antimalarial project, cell-based, ATP luminescence (AID 2303;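 active = inhibition above 50%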;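 also: 0% = DMSO wells and 100% = digitonin-killed cells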); conditions: HepG2 viability, 24-48 h, at 10 µM, active compounds read high
[3] = biological target: L-lactate dehydrogenase (Plasmodium falciparum (isolate CDC / Honduras)) (UniProt Q27743); assay: PfLDH activity inhibition – cell lysate, 3D7 strain, counter-screen for P. falciparum growth inhibition project (AID 2304);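 also: 0% = vehicle and 100% = reference inhibitor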; conditions: P. falciparum 3D7 crude extract, LDH APAD/NBT absorbance; at 2 µM; active compounds read high
[4] = inhibition of 3D7 malaria parasite growth – strain 3D7 (AID 2306);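 also: 0% = DMSO wells and 100% = chloroquine plus artemisinin control wells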; conditions: P. falciparum 3D7 erythrocytic growth, LDH absorbance, 72 h; at 2 µM; active compounds read high
[5] = biological target: Calcium-dependent protein kinase 1 (Plasmodium falciparum (isolate 3D7)) (UniProt P62344); assay: PfCDPK1 kinase inhibitors, biochemical, TCAMS library (AID 1159585; cut-off not given, nearly all actives have IC50 up to about 0.98 µM;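 also: inhibitors leave more ATP so luminescence rises with inhibition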); conditions: recombinant PfCDPK1, Kinase-Glo ATP depletion luminescence
[6] = biological target: Plasmodium falciparum protein kinase 6 (PK6, PF3D7_1337100) (UniProt Q8IDW1); assay: PfPK6 kinase inhibitors, biochemical, TCAMS library (AID 1159586); conditions: recombinant PfPK6, Kinase-Glo ATP depletion luminescence
[7] = biological target: Protein kinase 7 (PK7), Plasmodium falciparum 3D7 (PF3D7_0213400) (UniProt Q7YTF7); assay: inhibition of Plasmodium PK7 catalytic activity – biochemical, TCAMS antimalarial set, Kinase-Glo luminescence (AID 1159587); conditions: recombinant PfPK7, Kinase-Glo ATP depletion luminescence
[8] = biological target: Calcium-dependent protein kinase 4 (Plasmodium falciparum (isolate 3D7)) (UniProt Q8IBS5); assay: PfCDPK4 kinase inhibitors, biochemical, TCAMS library (AID 1159588; cut-off not given, nearly all actives have IC50 up to about 0.91 µM); conditions: recombinant PfCDPK4, Kinase-Glo ATP depletion luminescence
Sequence of Calcium-dependent protein kinase 4 (Plasmodium falciparum (isolate 3D7)) (Q8IBS5 whole entry, looked up): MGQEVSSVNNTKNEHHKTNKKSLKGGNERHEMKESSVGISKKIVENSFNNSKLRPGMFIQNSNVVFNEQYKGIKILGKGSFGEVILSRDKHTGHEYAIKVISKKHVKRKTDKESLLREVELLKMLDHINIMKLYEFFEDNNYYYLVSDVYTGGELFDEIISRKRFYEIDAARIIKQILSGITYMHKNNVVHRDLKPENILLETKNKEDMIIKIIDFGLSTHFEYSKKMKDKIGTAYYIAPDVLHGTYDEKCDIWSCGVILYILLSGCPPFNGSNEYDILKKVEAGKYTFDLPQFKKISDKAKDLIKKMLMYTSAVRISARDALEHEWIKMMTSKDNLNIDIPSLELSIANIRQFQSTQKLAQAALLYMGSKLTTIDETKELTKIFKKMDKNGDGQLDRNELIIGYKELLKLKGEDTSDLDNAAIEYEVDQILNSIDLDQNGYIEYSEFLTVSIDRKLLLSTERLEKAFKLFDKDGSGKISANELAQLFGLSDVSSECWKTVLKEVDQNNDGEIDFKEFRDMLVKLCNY

Sequence of Protein kinase 7 (PK7), Plasmodium falciparum 3D7 (PF3D7_0213400) (Q7YTF7 1-343): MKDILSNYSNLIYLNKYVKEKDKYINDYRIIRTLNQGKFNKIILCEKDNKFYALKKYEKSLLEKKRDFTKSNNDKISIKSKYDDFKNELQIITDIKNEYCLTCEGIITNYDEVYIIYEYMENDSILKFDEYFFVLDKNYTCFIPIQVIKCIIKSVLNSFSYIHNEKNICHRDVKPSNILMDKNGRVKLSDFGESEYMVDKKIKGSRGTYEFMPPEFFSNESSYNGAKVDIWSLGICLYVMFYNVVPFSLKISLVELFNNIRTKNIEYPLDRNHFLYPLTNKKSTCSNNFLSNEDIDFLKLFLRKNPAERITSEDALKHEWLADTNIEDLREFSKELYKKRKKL
Sequence of Plasmodium falciparum protein kinase 6 (PK6, PF3D7_1337100) (Q8IDW1 1-305): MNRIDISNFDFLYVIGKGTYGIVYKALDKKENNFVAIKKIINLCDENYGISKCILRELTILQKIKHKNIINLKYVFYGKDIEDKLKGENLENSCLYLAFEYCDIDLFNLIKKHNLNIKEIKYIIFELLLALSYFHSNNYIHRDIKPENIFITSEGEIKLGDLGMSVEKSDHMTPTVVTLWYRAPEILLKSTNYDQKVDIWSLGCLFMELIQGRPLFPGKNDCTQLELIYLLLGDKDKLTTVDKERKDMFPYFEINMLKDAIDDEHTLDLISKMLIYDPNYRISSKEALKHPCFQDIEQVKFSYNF
Sequence of Calcium-dependent protein kinase 1 (Plasmodium falciparum (isolate 3D7)) (P62344 whole entry, looked up): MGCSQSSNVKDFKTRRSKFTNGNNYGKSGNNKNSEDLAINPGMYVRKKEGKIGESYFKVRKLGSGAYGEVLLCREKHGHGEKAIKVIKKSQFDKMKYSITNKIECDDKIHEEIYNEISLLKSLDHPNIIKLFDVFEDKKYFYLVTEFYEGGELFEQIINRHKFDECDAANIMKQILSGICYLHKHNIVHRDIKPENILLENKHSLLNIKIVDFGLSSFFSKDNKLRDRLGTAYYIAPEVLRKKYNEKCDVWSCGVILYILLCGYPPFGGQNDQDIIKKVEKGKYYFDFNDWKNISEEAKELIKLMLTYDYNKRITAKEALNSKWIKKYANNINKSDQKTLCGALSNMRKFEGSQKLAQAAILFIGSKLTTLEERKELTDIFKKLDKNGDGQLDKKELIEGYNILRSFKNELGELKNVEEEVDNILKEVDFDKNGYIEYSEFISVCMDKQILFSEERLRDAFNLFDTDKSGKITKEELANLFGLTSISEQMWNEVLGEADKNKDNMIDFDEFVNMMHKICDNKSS
Sequence of L-lactate dehydrogenase (Plasmodium falciparum (isolate CDC / Honduras)) (Q27743 whole entry, looked up): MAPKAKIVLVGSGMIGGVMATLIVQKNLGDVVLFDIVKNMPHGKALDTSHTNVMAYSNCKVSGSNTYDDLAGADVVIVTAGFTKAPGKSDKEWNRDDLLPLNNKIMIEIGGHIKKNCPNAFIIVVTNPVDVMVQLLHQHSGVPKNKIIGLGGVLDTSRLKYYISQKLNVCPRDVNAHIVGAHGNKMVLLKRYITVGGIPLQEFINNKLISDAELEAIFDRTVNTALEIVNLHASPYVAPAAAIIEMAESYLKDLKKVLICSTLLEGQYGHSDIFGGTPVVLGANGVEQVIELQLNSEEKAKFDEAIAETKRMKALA

SMILES | growth inhibition [1] | inhibition [2] | inhibition [3] [%] | growth inhibition [4] | outcome [5] | outcome [6] | outcome [7] | outcome [8]
O=C(Nc1cccc(-c2nn3ccccc3c2-c2ccnc(Nc3ccccc3)n2)c1)c1c(F)cccc1F | 98% (active) | 69% (active) | -6 | 98% (active) | inactive | inactive | inactive | inactive
Fc1cccc(Nc2nc(NCCc3ccc(Cl)cc3)nc(Nc3cccc(F)c3)n2)c1 | 30% | -3% | 6 | 93% (active) | inactive | inactive | inactive | inactive
O=C(NCC1CCN(CCN2CCC(c3cn(CCO)c4ccccc34)CC2)CC1)c1ccc(-c2ccc(C(F)(F)F)cc2)cc1 | 100% (active) | 100% (active) | 0 | 101% (active) | inactive | inactive | inactive | inactive
COc1ccc(NC(=O)[C@H](CC(C)C)Nc2cc(C)nc(Nc3ccccc3)n2)cc1 | 92% (active) | 25% | -1 | 101% (active) | inactive | inactive | inactive | inactive
CCOc1ccc(S(=O)(=O)N(C)c2ccc(OCC(=O)Nc3nccs3)cc2)cc1 | 4% | 8% | 3 | 95% (active) | inactive | inactive | inactive | inactive
CCOc1cc(C(=O)NCc2cccc(C(F)(F)F)c2)ccc1-c1nc2ccc(Cl)cc2[nH]1 | 31% | 7% | -6 | 88% (active) | inactive | inactive | inactive | inactive
FC(F)(F)c1ccc(CNC2CCN(CC3CCCCC3)CC2)cc1 | 5% | 4% | -4 | 87% (active) | inactive | inactive | inactive | inactive
NC(=O)c1ccc(C(=O)Nc2cccc(-c3cccc(-c4nc5ccc(C(F)(F)F)cc5[nH]4)c3)c2)cc1 | 36% | 63% (active) | -5 | 100% (active) | inactive | inactive | inactive | inactive
Cc1cccc2[nH]c(-c3cccc(-c4cccc(NC(=O)Nc5ccc(F)c(F)c5F)c4)c3)nc12 | 99% (active) | 32% | 4 | 100% (active) | inactive | inactive | inactive | inactive
COc1ccc2c(c1)CCCC2C(C)NCC(O)c1cccc(C(F)(F)F)c1 (stereo not given) | 99% (active) | 3% | -3 | 99% (active) | inactive | inactive | inactive | inactive
COc1ccc2c(=O)ccn(CCN3CCC(NCc4ccc5c(n4)NC(=O)CS5)CC3)c2c1 | 99% (active) | 7% | 1 | 98% (active) | inactive | inactive | inactive | inactive
COc1ccc2ncc(F)c([C@@H](O)CN3CCC(NCc4cc(C#N)c5c(c4)CCO5)CC3)c2n1 | 50% (active) | 15% | 4 | 92% (active) | inactive | inactive | inactive | inactive
CCNC(=O)N1CCN(c2nc(-c3ccccc3)nc(COC)c2Cc2ccc(C)cc2)CC1 | 94% (active) | 27% | 0 | 95% (active) | inactive | inactive | inactive | inactive
CC(C)NCc1ccc(-c2cccc(NC(=O)c3ccc(F)cc3)c2)cc1 | 7% | 28% | 6 | 91% (active) | inactive | inactive | inactive | inactive
S=C(NCCCCCN1CCC(c2c[nH]c3ccccc23)CC1)Nc1ccc(Cl)c(Cl)c1 | 31% | 89% (active) | -3 | 101% (active) | inactive | inactive | inactive | inactive
O=C(NC1CCCCC1)c1ccc(O)c(-c2cccc(C(F)(F)F)c2)c1 | 87% (active) | 8% | 0 | 97% (active) | inactive | inactive | inactive | inactive
Cc1cc(N(CCO)CCCN2CCCCC2)nc(Nc2ccc(Cl)cc2)n1 | 18% | 12% | -9 | 100% (active) | inactive | inactive | inactive | inactive
Cc1c(-c2cccc(NC(=O)C(C)(C)Oc3ccc(Cl)cc3)c2)nc2ncccn12 | 95% (active) | 0% | -3 | 98% (active) | inactive | inactive | inactive | inactive
CCOc1ccc2c(c1)N(C(=O)C=Cc1ccccc1)C(C)(C)c1ssc(=S)c1-2 | 77% (active) | 3% | -1 | 83% (active) | inactive | inactive | inactive | inactive
CO/C(=C\C=C\c1cc2cc(Cl)ccc2[nH]1)C(=O)NCCCN1CCN(c2cc(Cl)ccc2OC)CC1 | 21% | 41% | -2 | 97% (active) | inactive | inactive | inactive | inactive

SMILES | growth inhibition [1] | inhibition [2] | inhibition [3] [%] | growth inhibition [4] | outcome [5] | outcome [6] | outcome [7] | outcome [8]
CN1C(=CC(=O)NC(=O)c2ccccc2)C(C)(C)c2ccccc21 | 89% (active) | -5% | 4 | 93% (active) | inactive | inactive | inactive | inactive
COc1ccc(NC(=O)Nc2ccc(-c3cccc(-c4nc5ccccc5[nH]4)c3)cc2)cc1 | 41% | 44% | 3 | 99% (active) | inactive | inactive | inactive | inactive
Cc1cc(NCCC(=O)Nc2ccccc2)nc(NCCc2ccc(F)cc2)n1 | 43% | 26% | 2 | 101% (active) | inactive | inactive | inactive | inactive
COCCn1c(SC(C)C(=O)Nc2cc(C(F)(F)F)ccc2Cl)nc2ccccc2c1=O (stereo not given) | 95% (active) | 8% | 4 | 97% (active) | inactive | inactive | inactive | inactive
CCc1cc(CNC2CCN(CCc3c(F)cnc4ccc(OC)nc34)CC2)cc2c1OCCO2 | 94% (active) | 46% | 1 | 100% (active) | inactive | inactive | inactive | inactive
O=C(Nc1cccc(-c2ccc(-c3nc4ccc(C(F)(F)F)cc4[nH]3)s2)c1)c1cnc[nH]1 | 36% | 55% (active) | -3 | 89% (active) | inactive | inactive | inactive | inactive
Brc1cc(Br)c2c(c1)C(NCCCNC1CCNc3c(Br)cc(Br)cc31)CCN2 (stereo not given) | 25% | 18% | -1 | 98% (active) | inactive | inactive | inactive | inactive
Cc1ccc(Nc2nc3cc(N(C)c4ccnc(Nc5cccc(CS(C)(=O)=O)c5)n4)ccc3o2)cc1 | 16% | -19% | 3 | 90% (active) | inactive | inactive | inactive | inactive
CC1SC(=S)NC1C(=O)O (stereo not given) | -1% | 3% | 0 | 94% (active) | inactive | inactive | inactive | inactive
COc1ccc(-n2nc(C(=O)NCCC3=CCCCC3)c3ccccc3c2=O)cc1 | 59% (active) | 0% | -4 | 94% (active) | inactive | inactive | inactive | inactive
O=C(NC1CCC(N2CCC(O)(c3ccc(F)cc3)CC2)CC1)c1cc2ccccc2[nH]1 (stereo not given) | 8% | 9% | -4 | 94% (active) | inactive | inactive | inactive | inactive
Cc1cc(C(=O)Nc2ccc3c(c2)CCN3C2CCN(Cc3csc4ccccc34)C2)no1 (stereo not given) | 96% (active) | 1% | 0 | 96% (active) | inactive | inactive | inactive | inactive
O=C(NCc1ccccc1)O[C@@H]1CNCC[C@H]1c1ccc(C(O)Cc2ccccc2)cc1 (stereo not given in full) | 5% | 8% | 4 | 87% (active) | inactive | inactive | inactive | inactive
CN(C)Cc1cc2c(O)c(Cc3ccccc3)ccc2o1 | 69% (active) | 3% | -8 | 85% (active) | inactive | inactive | inactive | inactive
CC(=O)Nc1ccc(C(=O)Nc2cccc(-c3ccc(-c4nc5ccc(C(F)(F)F)cc5[nH]4)s3)c2)cn1 | 98% (active) | 42% | 3 | 100% (active) | inactive | inactive | inactive | inactive
Cc1cc(NC(=O)Nc2ccc(I)c(OCCN(C)C)c2)ccc1Br | 42% | 18% | 4 | 101% (active) | inactive | inactive | inactive | inactive
O=C(Nc1cccc(CN2CCCN(Cc3ccccc3)CC2)c1)c1ccc(-c2ccccc2)cc1 | 8% | 45% | -1 | 85% (active) | inactive | inactive | inactive | inactive
COc1cc2c(cc1S(=O)(=O)c1ccc(NC(=O)Nc3ccc(F)cc3)cc1)CCN(C)CC2 | 55% (active) | -1% | -5 | 99% (active) | inactive | inactive | inactive | inactive
Oc1ccc(-c2ccccc2)cc1CN1CCCCC1 | 70% (active) | 3% | -1 | 93% (active) | inactive | inactive | inactive | inactive
CN(Cc1ccc(-c2ccc(C(F)(F)F)cc2)cc1)C(=O)Cn1c(CCc2cccc(F)c2F)nc(=O)c2ccc(N3CCN(CCN4CCCCC4)CC3)nc21 | 100% (active) | 100% (active) | 5 | 101% (active) | inactive | inactive | inactive | inactive
